DUSP3 inh: blocks human VHR1 dual specificity phosphatase; inhibition, % at 13.3 µM; 290,000 compounds, 0.52% hits; P51452; recombinant VHR phosphatase, pNPP absorbance; in the data active = inhibition above about 50%
Target sequence (P51452 whole entry, looked up): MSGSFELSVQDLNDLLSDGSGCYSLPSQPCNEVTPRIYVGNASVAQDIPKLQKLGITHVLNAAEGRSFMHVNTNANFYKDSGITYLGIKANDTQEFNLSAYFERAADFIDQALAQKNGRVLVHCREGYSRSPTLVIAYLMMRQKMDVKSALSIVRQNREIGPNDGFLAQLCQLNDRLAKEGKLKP
Yp Topo-I inh: inhibitors of Yersinia pestis topoisomerase I | Y. pestis Topo-I cleavage product accumulation, plate reader | activity, % at 10 µM | 360,000 compounds, 0.064% hits; in the data active = activity above about 50%, passing the limit was not always enough
Vc quorum ag: induces V. cholerae light production without autoinducers | V. cholerae BH1578 lux reporter, luminescence, 6 h | activation, % at 18.7 µM | 350,000 compounds, 0.16% hits | AID 588436; in the data active = activation mostly above about 9.7%, no sharp cut-off
MazEF act: MazEF (E. coli) toxin RNase activation; FAM/BHQ RNA-DNA oligo cleavage fluorescence, 5 h; activation, % at 20 µM; 350,000 compounds, 0.32% hits; in the data active = activation above about 50%
Target sequence (P0AE70 whole entry, looked up): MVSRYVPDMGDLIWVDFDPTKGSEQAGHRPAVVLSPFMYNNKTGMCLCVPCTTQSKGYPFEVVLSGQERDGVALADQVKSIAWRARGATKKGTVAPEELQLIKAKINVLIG
CCHF vOTU inh: CCHFV vOTU protease inhibition | Pep-AMC fluorescence | 370,000 compounds, 0.55% hits | inhibition, % at 11.5 µM; in the data active = inhibition above about 30%
PrPC TRFRET: inhibitors of human cell surface prion protein PrPC | AID 720596 | inhibition, % at 13.8 µM | 370,000 compounds, 0.43% hits | TR-FRET read-out; in the data active = inhibition above about 24%
A number is an active result; . = inactive; / = no result shown; + = active, no number. Only some compounds are listed: those with a hit (about 1.8% of all), similar ones and a draw of the others.

SMILES	DUSP3 inh	Yp Topo-I inh	Vc quorum ag	MazEF act	CCHF vOTU inh	PrPC TRFRET
O=C(Nc1nnc(-c2ccc(F)cc2)o1)c1ccc(S(=O)(=O)N2CCOCC2)cc1	.	.	25.1	.	/	/
Cn1c(N2CCCC2)nc2c1c(=O)[nH]c(=O)n2C	.	.	.	.	.	.
Oc1ccccc1-c1nc(NCc2ccco2)c2ccccc2n1	.	.	/	120	.	.
Cc1ccc2oc(=O)c3cc(C(=O)NCCN4CCc5ccccc5C4)sc3c2c1	.	.	.	.	.	.
Oc1sc(C=Nc2ccc(F)cc2)c2ccccc12	.	.	.	.	.	.
COc1ccc(OCC(=O)NC2CCCCCCC2)cc1	56.2	.	.	.	.	.
COc1ccc2c(c1OC)CN1CCc3cc4c(cc3[C@@H]1[C@@H]2O)OCO4	.	.	.	.	/	/
C=CCn1cc(/C=C/c2cc[n+](C)cc2)c2ccccc21	.	.	.	70.0	.	.
Cc1cc(C)c(C#N)c(SCC(=O)c2ccccc2)n1	.	.	.	.	.	.
N#Cc1c(N)nc(N2CCCC2)c(C#N)c1-c1ccc(Cl)cc1	.	.	.	66	.	.
COC(=O)[C@H](C(C)C)N(CCc1cn(Cc2ccccc2)nn1)S(=O)(=O)c1ccccc1Br	/	/	/	/	.	.
CCCC(C(=O)NCC1CCCO1)N(C(=O)CNS(=O)(=O)c1ccccc1)c1ccc(F)cc1 (centres undefined)	57.6	.	.	.	.	.
O=C(Nc1ccccc1)c1ccc(NCCN2C(=O)CCC2=O)c([N+](=O)[O-])c1	.	.	.	50.5	.	.
CCCN(CCC)S(=O)(=O)c1cccc(C(=O)Nc2ccc3c(c2)OCO3)c1	52	.	.	.	.	.
Cn1c(O)c(/C=C2\C=Nc3ccccc32)c(=O)n(C)c1=O	.	.	.	141	.	.
CCOc1ccc(/C(O)=C2/C(=O)C(=O)N(c3ccccn3)C2c2ccc(Cl)cc2)c(C)c1 (centres undefined)	.	.	.	.	.	.
N#C/C(=C\C1=C(N2CCOCC2)C(=C/c2cccc([N+](=O)[O-])c2)/CC1)C(=O)Nc1ccccc1F	.	.	.	+	.	.
O=C(Nc1ccc(Cl)cc1)c1cc(Br)ccc1OCC(=O)N1CCOCC1	.	.	.	.	.	.
Cn1c2c(c(=O)[nH]c1=O)C(c1ccc(O)cc1)C1=C(N2)c2ccccc2C1=O (centres undefined)	.	.	25	.	.	.
Oc1ccccc1-c1nc(NCc2cccnc2)c2ccccc2n1	.	.	.	.	.	.
N#Cc1ccccc1N1CCN(C(=O)C2CCN(c3ncnc4c3sc3cccc(F)c34)CC2)CC1	/	/	/	/	.	.
O=C(CSc1nc2cc(Cl)ccc2s1)NCc1ccc2c(c1)OCO2	.	.	.	63	.	.
O=C(NCC1CCCO1)c1nn2c(C(F)(F)F)cc(-c3ccco3)nc2c1Cl (centres undefined)	.	.	.	.	.	.
COC(=O)[C@]12C[C@H](CC(=O)NCc3cccs3)C(=O)N(Cc3cccc4ccccc34)C1=C[C@H](COCc1ccccc1)O[C@@H]2C	/	/	/	/	.	.
COc1ccc(CN(CCN2CCOCC2)C(=O)c2ccccc2C)cc1OC	/	/	/	/	.	.
SMILES	DUSP3 inh	Yp Topo-I inh	Vc quorum ag	MazEF act	CCHF vOTU inh	PrPC TRFRET
CCOC(=O)C1=C(C)N(CCCCCC(=O)O)C(=O)NC1c1ccc([N+](=O)[O-])cc1 (centres undefined)	52	.	.	.	.	.
CCOc1ccc(NC(=O)CC(Cc2cc(C)cc(C)c2)C(=O)O)cc1 (centres undefined)	53.0	.	.	.	.	.
NC(=O)Cc1cccc(C(=O)c2ccccc2)c1N	/	/	/	/	.	.
CCOc1cc2c(C#N)c(N3CCCC3)nc(N)c2c(N)n1	/	.	.	.	.	.
CC1(C)OC2OC(C3COC(=O)O3)C(OC(=O)c3ccccc3)C2O1 (centres undefined)	/	.	.	.	.	.
Cc1ccc2nc(-c3ccc(SCC(=O)O)nc3)[nH]c2c1	.	55	.	.	.	.
Cn1ncc(N=Cc2c(O)ccc3ccccc23)c1C(=O)Nc1cccc(Cl)c1	.	.	.	360.2	.	.
COc1ccc(Cl)cc1N/C(N)=N/c1nc(CSc2ccc(C)cc2)cc(=O)[nH]1	.	.	.	.	.	.
CCCN(CCC)CCCNC(=O)c1cn(-c2ccc(OC)cc2)c(=O)c2ccccc12	52.6	.	.	.	.	.
O=C(NCCc1c[nH]c2ccccc12)[C@H](Cc1c[nH]c2ccccc12)NC1(C(=O)NC2CCCCC2)CCCCCCC1	/	/	/	/	/	.
Cc1noc(C)c1NC(=O)N(C)C[C@@H]1Oc2c(NC(=O)c3ccncc3)cccc2C(=O)N([C@H](C)CO)C[C@@H]1C	/	.	.	.	.	.
S=c1[nH]nc(-c2ccc3ccccc3n2)n1-c1ccccc1	.	.	.	.	.	.
CC(Oc1ccccc1)C(=O)N(CCC1=CCCCC1)c1c(N)n(Cc2ccccc2)c(=O)[nH]c1=O (centres undefined)	.	.	23.3	.	.	.
CCOc1ccccc1CNc1ccc(O)cc1	.	.	.	.	48	.
COc1cc2nc3n(c(=O)c2cc1OC)-c1cc2ccccc2cc1C(=O)NC3Cc1ccccc1 (centres undefined)	/	65.1	.	.	.	.
CSc1nnc(N2C(=O)C(O)=C(C(=O)c3ccc(C)o3)C2c2ccc(C)cc2)s1 (centres undefined)	.	.	.	254	.	.
O=C(Cc1ccccc1)N/N=C/c1ccc(-c2ccc([N+](=O)[O-])cc2)o1	.	.	.	348	.	.
COC(=O)Cc1ccc(NC(=S)N2CCN(c3cccc(O)c3)CC2)cc1	55	.	.	.	.	.
O=C(O)c1ccccc1-c1ccc(/C=C/c2cc(C(F)(F)F)[nH]c(=O)n2)o1	.	.	.	745	.	.
COc1ccc2nc(Nc3nc(CSc4nc5ccccc5[nH]4)cc(=O)[nH]3)nc(C)c2c1	.	.	.	.	.	.
Cc1ccc2c(c1)C(CS(=O)(=O)NCc1ccc(F)cc1)NC2 (centres undefined)	/	/	/	/	.	.
COc1cccc2c(C)nc(Nc3nc(CSc4nnc(C)s4)cc(=O)[nH]3)nc12	.	.	.	62.2	.	.
C=CCN1C(=O)[C@@H](CC(=O)N2CCC(c3ccccc3)CC2)[C@]2(C(=O)OCC)CCCCC/C=C/12	/	/	/	/	.	.
O=c1cc2c(nn1Cc1cccc(Cl)c1)-c1ccccc1CC2	.	.	.	.	.	.
Cc1ccc(C(=O)Nc2ccc(Br)cc2)cc1S(=O)(=O)Nc1ccccn1	.	.	.	125	.	.
SMILES	DUSP3 inh	Yp Topo-I inh	Vc quorum ag	MazEF act	CCHF vOTU inh	PrPC TRFRET
CC(C)C(=O)OCCCN1C(=O)CCC12CCC(c1ccccc1)CC2 (centres undefined)	/	/	/	/	.	.
O=C(O)c1ccc2ccc3ccccc3c2c1	/	.	.	.	.	.
Cc1ccc(-c2cc(C#N)c(=O)n(Cc3c(Cl)cccc3Cl)c2)cc1	.	.	.	58.3	.	.
CN(C)CCCNS(=O)(=O)c1ccc(NC2CCCCCC2)c([N+](=O)[O-])c1	52	.	.	.	.	.
Oc1ccc(N=Nc2nc(-c3ccccc3)c(-c3ccccc3)[nH]2)cc1	.	.	.	126	.	.
COc1ccc(Cn2c(C3CCCCC3)nc3c(c(=O)c4ccccc4n3C)c2=O)cc1	54	/	/	.	/	/
